Source: PubChem BioAssay (several laboratories)
SKKanGAS inh = blocks kanamycin growth of S. pyogenes SKKanGAS strain. BacTiter-Glo, 6 h. inhibition, % at 7.5 µM. hit rate 1.3% among 300,000. AID 1662;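 active = mean replicate score, as percent of positive control median, at least 50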;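 note: strain carries kanamycin resistance gene driven by streptokinase promoter and grows in 40 µg/ml kanamycin; loss of luminescence reflects streptokinase promoter inhibition or plain growth inhibition; 0% = median of DMSO wells and 100% = positive control at its reference dose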
PP5 primary = inhibitors of human protein phosphatase 5 (PP5). purified PP5c, OMFP substrate fluorescence. hit rate 0.18% among 320,000. inhibition, % at 6.7 µM. AID 1987. P53041;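 active = inhibition above the campaign's mean inhibition across all tested compounds plus 3 SD, cut at about 9.5% in these data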;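 note: 0% = DMSO only and 100% = 100 µM cantharidin control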
IDE cell inh = cellular human IDE inhibition; HEK cells, FAbetaB cleavage, fluorescence polarization; inhibition, % at 5.59 µM; hit rate 0.41% among 320,000;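 active = percent inhibition above the average of all tested compounds plus 3 SD, set per screening campaign, cut at about 16% in these data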;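 note: IDE supplied by intact live HEK cells; FP after avidin binding of uncleaved biotin substrate so inhibition keeps polarization high; 0% = DMSO wells and 100% = 60 µM reference IDE inhibitor Ii1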
IDE cell activ = activators of human insulin-degrading enzyme in cells; P14735; HEK cells, FAbeta-B cleavage, fluorescence polarization; 0% vehicle, 100% cell-free pure enzyme wells; activation, % at 5.96 µM; hit rate 0.073% among 340,000; AID 493087;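 active = activation above the mean of all tested compounds plus 3 SD, set per screening campaign, cut at about 17% in these data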
PP1 inh = blocks human PP1-alpha phosphatase, a PP5 counter-screen; P62136; purified PP1alpha, OMFP fluorescence; hit rate 0.9% among 320,000; inhibition, % at 6.7 µM;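 active = inhibition above the mean inhibition of all tested compounds plus 3 SD, computed separately for each screening campaign, cut at about 15% in these data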
Target sequence (P62136 whole entry, looked up): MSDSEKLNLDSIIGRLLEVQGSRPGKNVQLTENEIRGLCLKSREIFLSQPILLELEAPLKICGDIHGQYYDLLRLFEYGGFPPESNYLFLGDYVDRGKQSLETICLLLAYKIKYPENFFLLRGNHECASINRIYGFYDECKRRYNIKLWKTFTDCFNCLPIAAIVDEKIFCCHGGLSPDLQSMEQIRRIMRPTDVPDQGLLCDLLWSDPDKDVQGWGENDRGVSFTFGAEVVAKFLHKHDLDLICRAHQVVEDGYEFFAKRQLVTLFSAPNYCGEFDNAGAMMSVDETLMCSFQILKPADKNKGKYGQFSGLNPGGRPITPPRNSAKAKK
Granule exo inh = lytic granule exocytosis inhibition; inhibition, % at 10 µM; TALL-104 LAMP-1 surface exposure, flow cytometry; cells stimulated with thapsigargin and PMA; AID 651702; hit rate 0.66% among 360,000;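 active = inhibition above about 55%, limit read from the data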
IDE inh confirm = cellular human IDE inhibition, confirmation; shares compounds with IDE cell inh; HEK cells, FAbetaB cleavage, fluorescence polarization; inhibition, % at 5.59 µM; hit rate 51% among 1,200;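 active = mean inhibition across triplicate wells above the cutoff set by the earlier primary insulin-degrading enzyme screen, cut at about 16% in these data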;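 note: 0% = DMSO wells and 100% = 60 µM reference IDE inhibitor Ii1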
HEK293 tox = HEK cell cytotoxicity, counter-screen for IDE inhibitors; shares compounds with IDE cell inh; HEK293 cytotoxicity, ATP luminescence; inhibition, % at 5.59 µM; hit rate 28% among 1,200; AID 449730; in the data active = inhibition above about 22%;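 note: 0% = vehicle wells and 100% = reference cytotoxic drug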
The depositor's hits bear a star; / = not tested or not shown. The list is not random: actives were taken first. Their share in the collection is about 2.8%.

SMILES	SKKanGAS inh	PP5 primary	IDE cell inh	IDE cell activ	PP1 inh	Granule exo inh	IDE inh confirm	HEK293 tox
CCN=C1S/C(=C\c2cc(OCC)c(O)cc2Br)C(=O)N1CC	19.7	-0.4	16.9*	-17.0	7.3	-1.5	22.2*	23.0*
COc1ccc(CCNC(=O)c2cccc(S(=O)(=O)N3CCc4ccccc4C3)c2)cc1	/	3.3	3.0	-2.7	-0.6	0.3	/	/
O=C(NNC(=O)c1ccc(Cl)cc1Cl)c1csc(-c2cccnc2)n1	-0.3	3.1	20.8*	-0.2	-0.9	-2.0	9.2	11.1
CC(=Nc1ccc(Br)cc1)c1sc2ccccc2c1O	16.8	0.3	20.1*	-57.1	-3.0	1.2	53.7*	15.3
N#CC1=C(SCC(=O)c2cc3ccccc3oc2=O)NC(=O)C(C#N)C12CCCC2 (stereo not given)	20.1	1.2	21.1*	-22.2	3.7	7.6	9.4	11.8
COc1ccc(/C=C/c2nnc(NC(=O)CSc3ccc(C)cc3)s2)cc1	4.5	1.9	4.2	4.8	-4.4	0.7	/	/
COc1ccc(C(CNC(=O)CNC(=O)c2ccccc2Cl)N2CCCC2)cc1 (stereo not given)	5.4	-2.0	-0.3	3.2	-2.8	-6.7	/	/
CCN(CC)c1ccc(/C=C(\C#N)C(=O)c2ccc(Br)cc2)cc1	-9.3	-5.6	67.8*	-176.0	-4.9	3.8	50.6*	20.8
CC(OC(=O)c1ccc(NC(=O)CC#N)cc1)C(=O)NC(c1ccccc1)c1ccccc1 (stereo not given)	/	/	3.3	4.0	/	-0.3	/	/
Cc1cccc(S(=O)(=O)Nc2cccc3c2C(=O)c2ccccc2-3)c1	22.2	-1.9	50.2*	-38.4	5.5	-0.5	41.4*	16.4
CCN1/C(=C/c2cc[n+](CCCS(=O)(=O)[O-])c3ccccc23)Sc2ccccc21	-16.6	0.9	25.8*	-8.1	0.6	-8.7	28.3*	10.1
O=C(Nc1ccc(-c2cn3ccsc3n2)cc1)c1ccc(F)c(S(=O)(=O)N2CCOCC2)c1	27.3	2.0	20.9*	-9.8	0.2	2.6	5.8	57.7*
O=C(c1ccccc1)c1c(-c2ccccc2)[nH]n(-c2ccccc2)c(=O)c1=O	10.5	1.4	1.7	4.6	1.8	9.4	/	/
Nc1c(C(=O)NCc2ccccc2)nnn1Cc1ccccc1	-0.3	-1.0	-0.1	4.3	-1.4	-5.2	/	/
Cc1ccc(C2=CC(c3ccc(N(C)C)cc3)n3nnnc3N2)cc1 (stereo not given)	9.0	1.8	41.0*	-63.9	2.0	1.2	42.2*	13.3
Cc1[nH]nc(-c2ccc(O)cc2O)c1-c1ccc(Cl)cc1	-2.2	7.6	-7.8	6.3	5.2	-3.7	/	/
CN(CC(=O)Nc1ccccc1C(F)(F)F)C(=O)Cc1ccc(S(=O)(=O)N2CCOCC2)s1	-5.2	0.7	11.1	3.5	-3.2	0.5	/	/
CCOC(=O)/C(=C/C=C1\Sc2ccccc2N1CC)C(C)=O	-9.9	4.6	101.2*	-145.6	6.4	-0.5	142.9*	19.8
COc1cccc(OCCSc2nc(N)cc(N)n2)c1	5.3	2.1	0.7	9.0	1.0	-6.2	/	/
CN(C)c1ccc(/C=C/C(=O)c2ccc3c(c2)OCO3)cc1	/	0.3	72.9*	-97.4	-1.4	22.6	118.9*	10.2
O=C(CCNC(=O)Cn1ccc2ccccc2c1=O)NCCc1ccc(Cl)cc1	-12.4	1.0	-2.8	-0.3	0.7	2.4	/	/
CC(=O)n1c2ccccc2c2ccccc21	-1.5	0.2	1.2	0.0	-7.7	-0.9	/	/
COc1cc(C=NNc2ccccc2)ccc1OC(=O)c1ccccc1	/	/	/	/	/	1.5	/	/
COc1ccc(NC(=O)c2sc3nc(-c4cccnc4)ccc3c2N)cc1OC	-5.9	0.4	18.6*	-4.3	-2.4	0.0	13.1	18.0
O=C(O)c1cccc2c1C(=O)c1ccc(N3CCN(Cc4ccc5c(c4)OCO5)CC3)cc1S2(=O)=O	/	/	/	/	/	0.0	/	/
CCN(CC)CCOc1ccc(Br)cc1	2.0	-0.7	2.2	-4.0	0.1	-6.7	/	/
